# Measured values as given in PubChem BioAssay (NCATS).
# “And” between values parts separate entries of the source, which are not always exact repeats. Equal entries are not always repeated. Inconclusive results are not listed. The source made the active and inactive calls. Unless noted, calls follow the shape of the dose curve; as a rule, active = well fitted curve in the direction sought with a large enough effect; inconclusive = small, poorly fitted or top-dose-only effect, or another doubt; inactive = no such curve, though single readings can be large; an effect the other way counts as inactive or inconclusive.
# Assays:
# [1] = target: Nucleoprotein (Lymphocytic choriomeningitis virus (strain Armstrong)) (UniProt P09992); assay: qHTS for Inhibitors of the Functional Ribonucleoprotein Complex (vRNP) of Lymphocytic Choriomeningitis Arenaviruses (LCMV): LCMV Primary Screen - GLuc reporter signal (AID 1347086; calls by dose curve; also: nearly all actives have a fitted effect of over 70% in size; also: potency is read from the fitted curve at half-maximal effect; as to activity change, negative = inhibition: % is scaled to controls: 0 for no effect and ±100 for the full control effect)
# Nucleoprotein (Lymphocytic choriomeningitis virus (strain Armstrong)), sequence (P09992 whole entry, looked up): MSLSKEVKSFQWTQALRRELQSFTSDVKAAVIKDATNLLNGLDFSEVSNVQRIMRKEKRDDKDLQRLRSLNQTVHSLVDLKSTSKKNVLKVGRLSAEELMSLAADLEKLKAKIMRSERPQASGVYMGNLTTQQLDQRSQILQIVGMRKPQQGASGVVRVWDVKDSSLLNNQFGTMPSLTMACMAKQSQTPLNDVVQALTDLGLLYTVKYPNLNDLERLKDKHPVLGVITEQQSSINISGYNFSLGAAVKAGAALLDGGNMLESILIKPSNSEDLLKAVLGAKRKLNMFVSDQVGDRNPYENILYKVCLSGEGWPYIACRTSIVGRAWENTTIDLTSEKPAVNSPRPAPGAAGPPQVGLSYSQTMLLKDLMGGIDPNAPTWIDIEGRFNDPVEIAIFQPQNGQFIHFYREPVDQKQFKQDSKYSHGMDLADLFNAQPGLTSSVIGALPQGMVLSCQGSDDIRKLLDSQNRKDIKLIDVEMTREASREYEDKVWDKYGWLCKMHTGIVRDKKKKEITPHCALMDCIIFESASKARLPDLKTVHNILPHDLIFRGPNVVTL
# [2] = Cytotoxicity counterscreen for inhibitors of SARS-CoV-2 cell entry (AID 1645845; calls by dose curve; also: nearly all actives have a fitted effect of over 50% in size)
# How it was run: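 After a 15 min room-temperature ATPLite 1step step, luminescence reflected ATP remaining in HEK293-ACE2 cells exposed to compound for 1 h plus 48 h at 37 C, with percent activity set by cell and no-cell controls.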
# [3] = test system: Zika virus NS2B-NS3 protease; assay: Primary screen GU AMC qHTS for Zika virus inhibitors (AID 1347154);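 also: 0% = no-inhibitor control and -100% = no-enzyme control; nearly all actives have a fitted effect of over 70% in size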
# How it was run: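 Unlinked Zika NS2B hydrophilic domain/NS3 protease domain noncovalent complex (25 nM final) in 10 mM Tris-HCl pH 8.0, 0.01% Tween 20, with AMC peptide substrate. Fluorescence (ex 340, em 450 nm) change over 15 min, room temperature; percent inhibition fitted to 4-parameter Hill equation.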
# [4] = Confirmation and Secondary Assay for Modulators of Hemoglobin Beta Chain Splicing at IVS2 654 locus (AID 910);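 also: per-well total GFP intensity by laser scanning cytometry after 2-day treatment; % of control where 0% means no effect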
# How it was run: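 HeLa cells stably carrying EGFP interrupted by mutant beta-globin IVS2-654 intron (CMV-driven) were treated with compound for 2 days at 37C; corrected splicing was scored as total peak GFP intensity per well (488 nm excitation, 500-520 nm emission).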
# [5] = Confirmation and Secondary Assay for Modulators of Hemoglobin Beta Chain Splicing at IVS2 705 locus (AID 930);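 also: HeLa cells stably expressing the EGFP-705 splicing reporter; % of control where 0% means no effect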
# How it was run: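 HeLa cells stably carrying EGFP interrupted by mutant beta-globin IVS2-705 intron (CMV-driven) were seeded at 500 cells/well, treated next day with compound for 2 days at 37C; corrected splicing restores EGFP, read as total peak GFP intensity per well.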
# [6] = qHTS Assay for Lipid Storage Modulators (AID 1519; calls by dose curve); conditions: Drosophila S3 cells, BODIPY lipid droplet/cell ratio, laser cytometry, cells loaded with oleic acid
# How it was run: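 Cells seeded at 5,000 per well were treated with compounds over a concentration series and loaded with oleic acid (400 uM, as added). Lipid droplet fluorescence (488 nm excitation, 500-530 nm channel) was read by laser-scanning cytometry and normalized to 20 uM Triacsin C.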
# Furin (Homo sapiens) = Furin (Homo sapiens) (UniProt P09958); assay: Furin counterscreen qHTS for Zika virus inhibitors (AID 1347149);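 also: purified recombinant full-length human furin enzyme at 5 nM; fluorescence gain from furin cutting a BOC-RVRR-AMC peptide substrate over 15 min; top concentration of the series differs between compounds; plate controls were no-inhibitor control for no effect and no-enzyme control for full effect; nearly all actives have a fitted effect of over 70% in size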
# Furin (Homo sapiens), sequence (P09958 whole entry, looked up): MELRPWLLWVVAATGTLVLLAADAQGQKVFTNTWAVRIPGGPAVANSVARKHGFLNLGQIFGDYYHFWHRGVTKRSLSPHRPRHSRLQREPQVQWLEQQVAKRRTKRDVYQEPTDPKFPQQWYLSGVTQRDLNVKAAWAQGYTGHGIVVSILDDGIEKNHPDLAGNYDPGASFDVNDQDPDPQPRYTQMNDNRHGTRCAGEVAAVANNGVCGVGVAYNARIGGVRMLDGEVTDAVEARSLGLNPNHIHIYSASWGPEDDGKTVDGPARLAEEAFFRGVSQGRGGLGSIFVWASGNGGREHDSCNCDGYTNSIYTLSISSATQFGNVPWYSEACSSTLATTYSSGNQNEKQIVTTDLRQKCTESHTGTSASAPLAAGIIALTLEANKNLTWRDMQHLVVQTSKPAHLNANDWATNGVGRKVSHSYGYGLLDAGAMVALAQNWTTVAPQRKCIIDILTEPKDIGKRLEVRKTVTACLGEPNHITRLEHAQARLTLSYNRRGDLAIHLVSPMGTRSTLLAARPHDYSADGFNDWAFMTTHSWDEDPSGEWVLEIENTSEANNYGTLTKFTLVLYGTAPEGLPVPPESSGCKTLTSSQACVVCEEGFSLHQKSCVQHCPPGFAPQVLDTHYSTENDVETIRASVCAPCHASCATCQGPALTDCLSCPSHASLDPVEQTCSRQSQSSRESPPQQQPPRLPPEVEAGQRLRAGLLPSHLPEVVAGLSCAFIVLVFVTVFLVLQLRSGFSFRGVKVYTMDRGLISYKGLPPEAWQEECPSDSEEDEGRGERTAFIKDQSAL
# How it was run: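 Counterscreen measures cleavage of 2 microM BOC-RVRR-AMC, below its ~15 microM Km, by 5 nM full-length human furin at pH 7.0 after a 15-min compound preincubation. Inhibition derives from the 15-min fluorescence increase at 37C.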
# [7] = Confirmatory screen GU Rhodamine qHTS for Zika virus inhibitors qHTS (AID 1347157); also: potency is read from the fitted curve at half-maximal effect; nearly all actives have a fitted effect of over 70% in size
# How it was run: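 Unlinked NS2B/NS3, 25 nM; Rhod110 peptide, 1.5 microM; compounds, up to 114 microM. Reaction run 15 min at RT in 10 mM Tris-HCl pH 8.0, 0.01% Tween 20; kinetic fluorescence change fitted with a 4-parameter Hill model.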
# [8] = Confirmatory screen NINDS Rhodamine qHTS for Zika virus inhibitors (AID 1347161); also: potency is read from the fitted curve at half-maximal effect; nearly all actives have a fitted effect of over 60% in size
# How it was run: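 Each compound, titrated, sat 15 min with 25 nM linked protease before 1.5 microM Rhodamine110 substrate went in. Fluorescence gain over the next 15 min, in pH 8.0 Tris with Tween 20, gave Hill-fitted curves.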
# [9] = test system: Zika virus NS2B-NS3 protease (linked); assay: 384 well plate NINDS AMC confirmatory qHTS for Zika virus inhibitors (AID 1347163); conditions: Recombinant NS2B-NS3 protease, Ac-VKTGKR-AMC fluorescence; also: potency is read from the fitted curve at half-maximal effect; nearly all actives have a fitted effect of over 50% in size
# How it was run: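 Fluorescence at 355/460 nm was read after 25 minutes of cleavage of 30 microM Ac-VKTGKR-AMC at room temperature, in the dark. Before substrate addition, compounds (up to 1 mM final) sat ~15 minutes with 5, 30 or 60 nM linked protease. Signals were normalized to no-enzyme and no-inhibitor wells.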
# [10] = test system: Zika virus NS2B-NS3 protease (linked construct); assay: 384 well plate NINDS Rhodamine confirmatory qHTS for Zika virus inhibitors (AID 1347164);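 also: fluorescence from protease cleavage of Ac-LKRR-rhodamine 110 substrate; potency is read from the fitted curve at half-maximal effect; nearly all actives have a fitted effect of over 65% in size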
# How it was run: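 Linked protease at a final 5 nM, 30 nM or 60 nM was preincubated ~15 min with compounds, then given 10 microM Ac-LKRR-Rhodamine 110. Fluorescence (ex 485/em 538 nm) after 25 min in the dark at room temperature.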
# [11] = Tertiary RLuc qRT-PCR qHTS assay for Zika virus inhibitors (AID 1347169); also: nearly all actives have a fitted effect of over 55% in size; also: potency is read from the fitted curve at half-maximal effect
# How it was run: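 Vero cells (1,000 per well) plated overnight at 37 degrees C, treated with compound in DMSO, then infected with recombinant ZIKV-RLuc (Cambodian) at MOI 1-2 for 48-72 hrs. Live-cell Renilla luciferase substrate added; luminescence read after 1-1.5 hrs.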
# [12] = test system: Zika virus NS2B-NS3 protease (unlinked); assay: Optimization of GU AMC qHTS for Zika virus inhibitors: Unlinked NS2B-NS3 protease assay (AID 1347151);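 also: 0% = no-inhibitor control and -100% = no-enzyme control; nearly all actives have a fitted effect of over 80% in size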
# How it was run: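 Noncovalent complex of NS2B hydrophilic domain and NS3 protease domain, 25 nM final, in 10 mM Tris-HCl pH 8.0, 0.01% Tween 20. AMC fluorescence change over 15 min at room temperature was fitted to a 4-parameter Hill equation.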
# [13] = Vero cells viability qHTS for Zika virus inhibitors (AID 1347167); also: % is scaled to controls: 0 for no effect and ±100 for the full control effect
# How it was run: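 To flag cytotoxic protease inhibitors, viability is measured by ATP-dependent luminescence (CellTiter Glo) after cells attached overnight receive compound for 24 to 48 hours in DMEM with 4% FBS.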
# [14] = Primary qHTS for small molecule stabilizers of the endoplasmic reticulum resident proteome: Secreted ER Calcium Modulated Protein (SERCaMP) assay (AID 1508630); also: % is scaled to controls: 0 for no effect and ±100 for the full control effect
# How it was run: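 The SH-SY5Y reporter protocol was run at 3 concentrations up to 38.3 uM (primary) or 11 concentrations (follow-up): 16 h compound, 100 nM thapsigargin for 4 h, then extracellular luciferase luminescence.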
# [15] = target: Cytochrome P450 1A2 (Homo sapiens) (UniProt P05177); assay: p450-cyp1a2 (AID 410; calls by dose curve; also: potency is read from the fitted curve at half-maximal effect)
# Cytochrome P450 1A2 (Homo sapiens), sequence (P05177 whole entry, looked up): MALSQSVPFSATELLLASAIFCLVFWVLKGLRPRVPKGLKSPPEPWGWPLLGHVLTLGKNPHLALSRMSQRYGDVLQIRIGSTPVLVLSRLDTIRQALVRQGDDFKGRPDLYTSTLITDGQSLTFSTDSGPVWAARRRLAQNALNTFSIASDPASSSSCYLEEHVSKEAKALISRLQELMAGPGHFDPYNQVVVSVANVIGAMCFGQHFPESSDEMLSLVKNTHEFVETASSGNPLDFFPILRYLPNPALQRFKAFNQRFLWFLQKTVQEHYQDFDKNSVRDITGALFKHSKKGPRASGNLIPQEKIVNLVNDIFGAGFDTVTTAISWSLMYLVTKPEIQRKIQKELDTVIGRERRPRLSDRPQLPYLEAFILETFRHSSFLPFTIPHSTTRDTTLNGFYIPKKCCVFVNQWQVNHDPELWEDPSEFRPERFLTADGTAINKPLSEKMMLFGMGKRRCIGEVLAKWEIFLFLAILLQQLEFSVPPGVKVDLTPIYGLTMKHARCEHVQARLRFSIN
# How it was run: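 O-Demethylation of luciferin 6' methyl ether by human CYP1A2 is monitored as luciferase luminescence. Substrate sits at Km (100uM); enzyme is 20nM. Values are scaled to 57 uM furafylline as maximal inhibition.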
# [16] = target: Glucocorticoid receptor (Homo sapiens) (UniProt P04150); assay: GR-GFP Redistribution (AID 450;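 active = compounds whose dose series gives a full or clear partial fitted curve of increased nuclear translocation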; also: potency is read from the fitted curve at half-maximal effect); conditions: U2OS GR-GFP nuclear translocation, laser cytometry, 2 h
# Glucocorticoid receptor (Homo sapiens), sequence (P04150 whole entry, looked up, the tested form may be a part): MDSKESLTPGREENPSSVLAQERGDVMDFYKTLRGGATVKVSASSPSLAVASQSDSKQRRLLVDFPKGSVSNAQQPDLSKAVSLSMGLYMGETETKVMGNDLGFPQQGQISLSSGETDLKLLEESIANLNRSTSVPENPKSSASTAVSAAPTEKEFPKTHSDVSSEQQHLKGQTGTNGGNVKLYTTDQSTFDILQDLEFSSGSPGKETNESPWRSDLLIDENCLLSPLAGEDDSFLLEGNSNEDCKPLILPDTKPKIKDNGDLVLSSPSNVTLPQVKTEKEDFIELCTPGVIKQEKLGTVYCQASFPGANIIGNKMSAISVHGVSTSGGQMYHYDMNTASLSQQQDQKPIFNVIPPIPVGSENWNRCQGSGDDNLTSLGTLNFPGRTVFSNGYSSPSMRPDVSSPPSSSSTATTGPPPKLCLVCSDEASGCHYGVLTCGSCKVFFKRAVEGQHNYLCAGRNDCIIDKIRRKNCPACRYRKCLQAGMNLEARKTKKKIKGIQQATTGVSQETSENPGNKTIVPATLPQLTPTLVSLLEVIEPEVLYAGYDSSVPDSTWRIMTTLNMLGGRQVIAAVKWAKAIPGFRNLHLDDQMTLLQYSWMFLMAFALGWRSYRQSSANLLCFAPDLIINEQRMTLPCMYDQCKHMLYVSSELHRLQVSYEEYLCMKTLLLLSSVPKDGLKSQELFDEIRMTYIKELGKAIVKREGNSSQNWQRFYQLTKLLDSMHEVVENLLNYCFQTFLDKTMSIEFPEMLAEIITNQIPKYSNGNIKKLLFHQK
# [17] = target: Glucocorticoid receptor (Homo sapiens) (UniProt P04150); assay: GR-EFC Redistribution (AID 451; calls by dose curve; also: potency is read from the fitted curve at half-maximal effect); conditions: CHO-K1 GR-EFC translocation, beta-gal luminescence, 2 h
# How it was run: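 CHO-K1 cells stably expressing nuclear-localized β-gal enzyme acceptor and GR fused C-terminally to the enzyme donor fragment; ligand-driven nuclear translocation restores β-gal by complementation. Compounds titrated up to 46 uM final, 2 h at 37 °C; luminescence read.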
# [18] = target: Mitogen-activated protein kinase 10 (Mus musculus) (UniProt Q61831); assay: JNK3 AlphaScreen Assay (AID 530; active = well fitted curve in either direction with a large enough effect, not every such curve was filed as active;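 also: kinase came from lysate of stimulated human HepG2 cells; signal reports phosphorylation of biotinylated GST-cJun 1-79 at Ser73 with 10 µM ATP; % is scaled to controls: 0 for no effect and ±100 for the full control effect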)
# How it was run: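 Phosphorylation of biotinylated GST-cJun(1-79) at Ser73 is measured by AlphaScreen proximity luminescence. Enzyme is JNK3 in HepG2 lysates activated with interleukin-1beta and tumor necrosis factor alpha; ATP is 10 uM final.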
# [19] = target: Cytochrome P450 3A4 (Homo sapiens) (UniProt P08684); assay: qHTS Assay for Inhibitors and Substrates of Cytochrome P450 3A4 (AID 884); also: potency is read from the fitted curve at half-maximal effect; nearly all actives have a fitted effect of over 50% in size
# Cytochrome P450 3A4 (Homo sapiens), sequence (P08684 whole entry, looked up): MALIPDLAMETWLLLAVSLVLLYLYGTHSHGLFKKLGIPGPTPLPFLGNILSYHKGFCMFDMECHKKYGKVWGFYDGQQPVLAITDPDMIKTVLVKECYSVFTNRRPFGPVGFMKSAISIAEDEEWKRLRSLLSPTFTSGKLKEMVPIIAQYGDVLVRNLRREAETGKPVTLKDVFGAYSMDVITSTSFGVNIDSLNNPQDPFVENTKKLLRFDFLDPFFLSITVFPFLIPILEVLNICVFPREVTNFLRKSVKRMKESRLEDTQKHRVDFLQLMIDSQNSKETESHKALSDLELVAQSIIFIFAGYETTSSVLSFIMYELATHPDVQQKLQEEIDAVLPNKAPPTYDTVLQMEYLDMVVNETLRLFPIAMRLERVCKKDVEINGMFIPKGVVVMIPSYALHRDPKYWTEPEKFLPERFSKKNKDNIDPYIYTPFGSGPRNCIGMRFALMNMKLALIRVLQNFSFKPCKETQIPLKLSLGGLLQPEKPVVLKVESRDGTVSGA
# How it was run: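 Luminescent readout of luciferin produced by CYP3A4 (20 nM) dealkylation of Luciferin-PPXE, 25 uM (its KM). NADPH-driven reaction ran 60 min at RT after 10 min compound preincubation; data scaled to 57 uM ketoconazole as 100% inhibition.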
# [20] = target: Cytochrome P450 3A4 (Homo sapiens) (UniProt P08684); assay: qHTS Assay for Activators of Cytochrome P450 3A4 (AID 885); also: nearly all actives have a fitted effect of over 65% in size
# How it was run: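 Luminescent readout of luciferin formed from 25 uM Luciferin-PPXE (KM level) by 20 nM CYP3A4 in 200 mM KPO4, with 60 min NADPH-driven reaction at room temperature after 10 min compound exposure. Ketoconazole (57 uM) defined 100% inhibition.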
# [21] = target: Ubiquitin carboxyl-terminal hydrolase 1 (Homo sapiens) (UniProt O94782); assay: Inhibitors of USP1/UAF1: Pilot qHTS (AID 504865); also: potency is read from the fitted curve at half-maximal effect; nearly all actives have a fitted effect of over 35% in size
# Ubiquitin carboxyl-terminal hydrolase 1 (Homo sapiens), sequence (O94782 whole entry, looked up): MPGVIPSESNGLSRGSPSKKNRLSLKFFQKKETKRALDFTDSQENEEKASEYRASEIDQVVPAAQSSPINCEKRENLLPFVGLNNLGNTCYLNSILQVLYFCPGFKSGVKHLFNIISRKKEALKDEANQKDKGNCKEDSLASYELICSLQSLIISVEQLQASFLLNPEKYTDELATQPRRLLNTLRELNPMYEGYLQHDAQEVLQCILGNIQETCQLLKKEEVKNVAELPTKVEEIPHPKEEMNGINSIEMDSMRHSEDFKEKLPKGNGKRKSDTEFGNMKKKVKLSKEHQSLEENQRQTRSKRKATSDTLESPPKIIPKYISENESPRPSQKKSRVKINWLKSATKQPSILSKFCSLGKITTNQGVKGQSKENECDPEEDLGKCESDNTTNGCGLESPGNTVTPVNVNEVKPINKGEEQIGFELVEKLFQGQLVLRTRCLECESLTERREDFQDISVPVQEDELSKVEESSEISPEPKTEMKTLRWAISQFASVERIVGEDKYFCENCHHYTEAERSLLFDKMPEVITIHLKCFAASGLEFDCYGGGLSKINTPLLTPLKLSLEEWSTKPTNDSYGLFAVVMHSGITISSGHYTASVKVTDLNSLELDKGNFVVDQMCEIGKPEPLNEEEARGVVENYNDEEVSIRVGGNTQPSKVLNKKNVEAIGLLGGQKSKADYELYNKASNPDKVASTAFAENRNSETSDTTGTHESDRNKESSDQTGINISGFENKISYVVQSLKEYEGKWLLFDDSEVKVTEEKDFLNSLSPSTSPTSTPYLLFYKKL
# How it was run: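 USP1/UAF1 complex (1nM) preincubated with compound 15 min at room temperature, then Ub-Rho substrate (150nM final) added. Fluorescence read kinetically at 480/540 nm, 6 reads every 60 seconds. Buffer: 50mM HEPES pH 7.8, 0.5mM EDTA, 0.1 mg/ml BSA, 1mM TCEP, 0.01% Tween-20.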
# [22] = Counterscreen qHTS for small molecule stabilizers of the endoplasmic reticulum resident proteome: GLuc-NoTag assay (AID 1508627); also: potency is read from the fitted curve at half-maximal effect
# How it was run: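 Secreted GLuc lacking the SERCaMP modification is measured in SH-SY5Y cells exposed to compound for 19 h and then to thapsigargin (100 nM, 4 h) to deplete ER calcium; hits retested at 11 concentrations, up to 76.6 uM.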
# [23] = Confirmatory qHTS for small molecule stabilizers of the endoplasmic reticulum resident proteome: Secreted ER Calcium Modulated Protein (SERCaMP) assay (AID 1508628); also: potency is read from the fitted curve at half-maximal effect; nearly all actives have a fitted effect of over 40% in size
# How it was run: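 Reporter secretion upon ER calcium depletion (100 nM thapsigargin, 4 h, 37C) is measured as medium luminescence with coelenterazine, after 16 h compound pretreatment of SH-SY5Y-GLuc-SERCaMP cells; primary at three concentrations up to 38.3 uM, follow-up at 11 (up to 76.6 uM).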
structure (smiles),measurement,setting,value
COc1ccc(Cn2ccc3ccc(C(=O)NO)cc32)cc1,Potency,[1],inactive
same,Potency,[2],inactive
Oc1ccc2c3c1O[C@H]1c4oc5ccccc5c4C[C@@]4(O)C(C2)N(CC2CC2)CC[C@]314,Potency,[3],inactive
O=c1c(O)c(-c2ccc(O)c(O)c2)oc2c(O)c(O)cc(O)c12,Potency,[4],inactive
same,outcome,[5],inactive
same,"activity change, negative = inhibition",[6]; at 57.5 µM (top of the series),10.8% (inactive)
same,max response,[6]; measured here: cell count channel max response,-1.92%
same,max response,[6]; measured here: lipid channel max response,12.9%
same,Potency,Furin (Homo sapiens),inactive
same,Potency,[7],22.4 µM (active)
same,Potency,[8],11.2 µM (active)
same,Potency,[9],158 µM (active)
same,Potency,[10],100 µM (active)
same,"activity change, negative = inhibition",[11],35.9% [at 5.25 µM] (inactive)
COc1ccc(-c2cc(=O)c3c(O)cc(O[C@@H]4O[C@H](CO[C@@H]5O[C@@H](C)[C@H](O)[C@@H](O)[C@@H]5O)[C@@H](O)[C@H](O)[C@@H]4O)cc3o2)cc1O,Potency,[1],10.9 µM (active)
c1ccc2sc(C3(NCC4CC4)CCCCC3)cc2c1,Potency,[3],inactive
C[C@@H]1O[C@@H](O[C@H]2C[C@@H](O)[C@]3(CO)C4C(CC[C@]3(O)C2)[C@@]2(O)CC[C@H](C3=CC(=O)OC3)[C@@]2(C)C[C@H]4O)[C@H](O)[C@H](O)[C@H]1O (some centres not stated),Potency,Furin (Homo sapiens),inactive
same,outcome,[12],inactive
same,Potency,[3],inactive
same,Potency,[13],inactive
same,Potency,[11],234 nM (active)
same,Potency,[14],inactive
COc1ccc2[nH]cc(C3=CCNCC3)c2c1,Potency,[15],251 nM (active)
same,Potency,[16],> 46 µM (inactive)
same,Potency,[17],> 46 µM (inactive)
same,outcome,[18],inactive
same,Potency,[19],1.26 µM (active)
same,Potency,[20],inactive
same,Potency,[21],44.7 µM (active)
same,Potency,[3],inactive
same,Potency,[22],6.31 µM (active)
same,Potency,[23],12.6 µM (active) and 35.5 µM (active)
